# Compound activity as filed in PubChem BioAssay.
# An excerpt weighted towards active compounds, which were near 19% of everything screened.
# HT1080 IDH1KD tx = qHTS for induction of synthetic lethality in tumor cells producing 2HG: qHTS for the HT-1080-IDH1KD cell line | HT-1080 IDH1 knockdown viability, ATP luminescence, 48 h | Potency, µM (highest dose often 46.1 µM), without a hit: at the highest dose activity, negative = toxicity, actives largely listed as cytotoxic | 360,000 compounds, 2% hits;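 further: potency means the concentration at half of the fitted maximal effect; 0% = DMSO wells and -100% = cell-free medium wells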
#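 Assay cells: HT-1080 with IDH1 knockdown, 750 per well, RPMI/5% FBS. Exposure: 48 h at 37 °C following 2 h pre-incubation. Read: CellTiter-Glo luminescence; fitted concentration-response, curve class assigned.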
# DT40 TDP1 no CPT = qHTS for Inhibitors of human tyrosyl-DNA phosphodiesterase 1 (TDP1): qHTS in cells in absence of CPT; DT40 Tdp1-/- hTDP1 cells, no CPT, ATP luminescence, 48 h; Potency, µM (titrated, usually from 46.2 µM), for inactives: at the top dose activity change, negative = growth inhibition, usual class: inhibitors; 420,000 compounds, 15% hits; further: potency means the concentration at half of the fitted maximal effect; nearly all actives have a fitted effect of over 55% in size
#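 Chicken DT40 Tdp1-/- cells complemented with human TDP1, screened without camptothecin (DMSO vehicle only), 400 cells/well. Compounds pin-transferred, cells incubated at 37 °C for at least 48 hr. Growth read as ATP-dependent luminescence (CellTiter-Glo, 30 min at RT).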
# HT1080NT lethal = qHTS for induction of synthetic lethality in tumor cells producing 2HG: qHTS for the HT-1080-NT fibrosarcoma cell line. HT-1080-NT fibrosarcoma viability, CellTiter-Glo ATP luminescence, 48 h. Potency, µM (top dose mostly 46.1 µM), for the others: top-dose activity, negative = less viability, usual class: cytotoxic. 360,000 compounds, 1.6% hits. AID 686970, 2013;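 further: NT is the 2HG producing partner of a matched IDH1 knockdown line; potency means the concentration at half of the fitted maximal effect; 0% = DMSO-treated cells and -100% = media-only wells without cells; nearly all actives have a fitted effect of over 55% in size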
#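 Fibrosarcoma NT cells, 750 per well in 5% FBS RPMI, were exposed to compound for 48 hours. Viability: CellTiter-Glo luminescence.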
# TDP1 cell CPT = qHTS for Inhibitors of human tyrosyl-DNA phosphodiesterase 1 (TDP1): qHTS in cells in presence of CPT | chicken DT40 Tdp1-/-;hTDP1 cells + 20 nM CPT, ATP luminescence, 48 h | AID 686979, 2013 | Potency, µM (doses to about 46.2 µM), inactives show at the top dose activity change, negative = growth inhibition, hits mostly inhibitors | 420,000 compounds, 12% hits; further: potency means the concentration at half of the fitted maximal effect; nearly all actives have a fitted effect of over 55% in size
#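 Chicken DT40 Tdp1-/- cells stably complemented with human TDP1 were seeded at 400 cells/well in medium containing 20 nM camptothecin, exposed to pin-transferred compounds, and grown at 37 °C for at least 48 hr. Viability was read as ATP luminescence.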
# IL1B secr inh = qHTS for Inhibitors of Inflammasome Signaling: IL-1-beta AlphaLISA Primary Screen. THP-1 LPS/ATP IL-1B secretion, AlphaLISA, 16 h; active compounds read low. AID 743279, 2014. activity change, % at 57.5 µM. 360,000 compounds, 4.7% hits; in the data active means activity change below about -50%; inconclusive means mostly about -30% to -49%
#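 Secreted IL-1B measured by AlphaLISA bead assay after 16 h compound exposure of THP-1 cells; compounds (final up to 57.5 uM) added 1 h before LPS (250 ng/mL) and ATP (1.25 mM) stimulation; lower signal means less secretion.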
# * hit, by the source's call; ? = inconclusive; / = no result shown; [ ] = another dose, or the depositor's remark. Unless noted, the call rests on the fitted dose curve; in most records, active means well fitted curve in the direction sought with a large enough effect; inconclusive means small, poorly fitted or top-dose-only effect, or another doubt; inactive means no such curve, though single readings can be large; an effect the other way counts as inactive or inconclusive. Unless noted, on the % scale 0 is the no-effect control and ±100 the full control effect.
SMILES,HT1080 IDH1KD tx,DT40 TDP1 no CPT,HT1080NT lethal,TDP1 cell CPT,IL1B secr inh
CN(Cc1ccc2c(c1)OCCO2)C(=O)CN1C(=O)NC2(CCCCC2)C1=O,10%,0%,18%,-12%,0
COCOCCn1cc(CN2CCS(=O)(=O)N(Cc3ccc(-c4ccc(OC)c(OC)c4)cc3)C(CC(C)C)C2=O)nn1 (stereo unspecified),-12%,18µM*,-17%,21µM*,-10
COc1ccc(F)cc1NC(=O)C1CCN(c2nc(-c3ccc(OC)c(OC)c3)no2)CC1,/,16µM*,/,4.6µM*,/
Cc1ccc(CNC(=O)C2(C)CCN2C(=O)Cc2ccc(C(C)(C)C)cc2)cc1 (stereo unspecified),?,18µM*,?,16µM*,-14
COc1cc(C2C3=C(CC(C)(C)CC3=O)Nc3ccccc3N2C(C)=O)cc(OC)c1OC (stereo unspecified),5%,2%,-7%,6%,-12
COc1ccccc1-c1ccc2ncnc(NCc3cccnc3)c2c1,/,6.5µM*,/,8.2µM*,/
CC(C(=O)N1CCc2ccccc21)N1CCN(S(=O)(=O)c2cccc(C(F)(F)F)c2)CC1 (stereo unspecified),-17%,13µM*,-27%,?,-6
CCN(CC)C(=O)CSc1nc2ccccc2c(=O)n1CCC(=O)NCc1ccc(F)cc1,1%,18%,3%,-2%,2
Cc1cccc(N2C(=O)CC(Sc3ncn[nH]3)C2=O)c1 (stereo unspecified),18%,1.8µM*,13%,1.8µM*,18
Cc1cc(NC(=O)c2ccccc2F)n(-c2nc3ccccc3[nH]2)n1,-18%,?,?,?,4
O=C(c1cccc(N2C(=O)C3C4C=CC(C4)C3C2=O)c1)N1CCN(c2ccccc2)CC1 (stereo unspecified),8%,-14%,-9%,3%,?
COc1ccc(NC(=O)CC2C(=O)NCCN2C(=O)Nc2ccc(C(F)(F)F)cc2)cc1 (stereo unspecified),?,5%,?,-18%,-79*
O=C(CCS(=O)(=O)c1ccccc1)Nc1ccccn1,0%,-3%,7%,-3%,18
COc1ccc2[nH]c(-c3ccccc3)cc2c1,-3%,0%,1%,8%,-12
Cc1nc(SC(C)C(=O)NCC2CCCO2)c2cc(-c3ccccc3)sc2n1 (stereo unspecified),?,15µM*,-9%,15µM*,-63*
CCOC(=O)c1c(NC(=O)CN2C(=O)NC(C)(c3ccc(Cl)cc3)C2=O)sc(C(=O)NC)c1C (stereo unspecified),-25%,12µM*,-26%,23µM*,-9
COc1ccc(NC(=O)c2ccc([N+](=O)[O-])s2)c([N+](=O)[O-])c1,-1%,-8%,1%,-27%,0
COc1ccc(C(O)Cn2c(=N)n(CCCN(C)C)c3ccccc32)cc1 (stereo unspecified),-1%,?,-12%,?,-28
Cc1c(/C=N/NC(=O)c2cc(Br)ccc2O)c(=O)n(C)c(=O)n1C,-2%,-11%,0%,-17%,-4
CCOc1ccc(C(=O)Nc2cccc(-c3cc4ccccc4oc3=O)c2)cc1[N+](=O)[O-],-6%,23µM*,3%,23µM*,1
CC1CN(S(=O)(=O)c2cccc(C(=O)OCC(=O)N3CCCCCC3)c2)CC(C)O1 (stereo unspecified),-3%,-21%,0%,0%,-13
COC(CNC(=O)c1ccc2c(c1)ncn2-c1ccc(C)cc1C)OC,21%,-9%,28%,26%,14
CCOC(=O)C1CCC(CNCc2ccc(Cl)cc2)CC1 (stereo unspecified),-20%,?,-2%,?,-9
COc1cc(OC)c2c(-c3ccccc3)cc(=O)oc2c1C(CCN1CCOCC1)c1ccc2c(c1)OCO2 (stereo unspecified),?,?,23µM*,15µM*,-15
CCOC(=O)N1CCN(Cc2nnc(-c3cccc(Br)c3)o2)CC1,-3%,2%,-4%,-18%,23
SMILES,HT1080 IDH1KD tx,DT40 TDP1 no CPT,HT1080NT lethal,TDP1 cell CPT,IL1B secr inh
O=C1NC(Cc2ccc(O)cc2)c2nc3cc(Cl)ccc3c(=O)n2-c2cc(Cl)ccc21 (stereo unspecified),?,?,-23%,?,-71*
COc1ccc(NC(=O)CCNC(=O)c2ccc([N+](=O)[O-])cc2)cc1S(=O)(=O)N1CCOCC1,-23%,-8%,-6%,-12%,1
COc1ccc(S(=O)(=O)Nc2ccc(-n3cnnn3)cc2)cc1Br,-11%,-23%,0%,?,-7
O=C(CCc1nnc(C2CCCCC2)o1)N1CCCCC1CCn1cccn1 (stereo unspecified),4%,?,4%,-8%,2
O=[N+]([O-])c1ccc(CS(=O)c2ccccc2)cc1 (stereo unspecified),10%,-12%,1%,-11%,12
COC(=O)c1ccc(/C=C/C(=O)c2ccc(OC)c(OC)c2)cc1,?,?,?,?,-59*
Cc1cccc(CN2C(=O)N/C(=C/c3cc(C)n(-c4cc(C)ccn4)c3C)C2=O)c1,-11%,23µM*,-11%,?,-58*
O=C(NNC(=S)NC(=O)c1cccnc1)c1ccccc1,-29%,23µM*,-3%,?,42
Cc1cn([C@H]2C[C@H](O)[C@@H](/C=C/C(=O)NCCc3ccc4ccccc4c3)O2)c(=O)[nH]c1=O,7%,-2%,0%,-1%,-3
CC(C)c1ccc(/C=C(\C#N)c2nc(-c3ccc(O)cc3)cs2)cc1,/,2.6µM*,/,3.3µM*,/
COc1ccc(CCNC(=O)Nc2nc(C(N)CCc3ccccc3)cs2)cc1OC (stereo unspecified),?,?,16µM*,?,?
O=C(NC(c1ccccc1)c1ccsc1)C1CCN(Cc2ccc(Cl)c(Cl)c2)CC1 (stereo unspecified),4%,?,9%,?,?
N#CC(C#N)c1ccnc2ccccc12,1%,-27%,-3%,?,?
O=C(NCC1CCCO1)C(=Cc1cccc([N+](=O)[O-])c1)C(=O)NCC1CCCO1 (stereo unspecified),?,23µM*,16µM*,?,-110*
COCCCNC(=O)CCS(=O)(=O)Cc1ccc(C)cc1,9%,-1%,12%,1%,21
Fc1ccc(C2Nc3cccc4cccc(c34)N2)cc1,-28%,?,-10%,?,-18
COc1cc(NC(=O)c2cccc([N+](=O)[O-])c2)ccc1NC(=O)c1cc2ccccc2o1,-3%,8.2µM*,-3%,?,-1
Cc1ccc(CN2CCC[C@]3(N[C@H](c4ccccc4)[C@@H]4C(=O)N(C)C(=O)[C@@H]43)C2=O)cc1,9%,-8%,0%,0%,-8
